Data reported in the supplement of paper PMC10849652.
About 8,800 targets were measured; listed, in parts, are those with a hit and a random draw of the rest. About 0.5% of all pairs of compound and target were hits.

Compound: CN1CC[C@H](c2c(O)cc(O)c3c(=O)cc(-c4ccccc4Cl)oc23)[C@H](O)C1 [alvocidib]
Experiment: log2 fold change, soluble protein after heating vs DMSO (PISA); higher = thermal stabilisation; K562 lysate, 10 uM; active = over 0.2 and 3.5 SD of the protein, either way, in both replicates (recomputed)
Summary of the method: (§1)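 To prepare the extract, K562 pellets were dounce-homogenised in PBS pH 7.4 with 1 mM MgCl2, giving crude material at 1 mg/mL protein. This was treated with 10 μM compound for 30 min, then heated in aliquots for 3 min over 48°C-58°C before pooling and addition of NP-40 to 0.5% at 4°C. Centrifugation at 21,000xg for 90 min left soluble protein in the supernatant, which TMTpro 16plex LC-MS/MS quantified with equalised channel sums. Results are log-two fold changes in thermal stability compared with solvent controls, from duplicates.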

UniProt P27348, sequence (P27348 whole entry, looked up): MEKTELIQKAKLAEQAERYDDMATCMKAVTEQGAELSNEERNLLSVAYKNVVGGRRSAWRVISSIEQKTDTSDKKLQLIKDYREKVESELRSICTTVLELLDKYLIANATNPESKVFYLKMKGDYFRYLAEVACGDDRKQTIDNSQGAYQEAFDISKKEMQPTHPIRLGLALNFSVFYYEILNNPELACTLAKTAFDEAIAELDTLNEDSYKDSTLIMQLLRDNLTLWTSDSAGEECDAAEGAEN
UniProt Q86WB0, sequence (Q86WB0 whole entry, looked up): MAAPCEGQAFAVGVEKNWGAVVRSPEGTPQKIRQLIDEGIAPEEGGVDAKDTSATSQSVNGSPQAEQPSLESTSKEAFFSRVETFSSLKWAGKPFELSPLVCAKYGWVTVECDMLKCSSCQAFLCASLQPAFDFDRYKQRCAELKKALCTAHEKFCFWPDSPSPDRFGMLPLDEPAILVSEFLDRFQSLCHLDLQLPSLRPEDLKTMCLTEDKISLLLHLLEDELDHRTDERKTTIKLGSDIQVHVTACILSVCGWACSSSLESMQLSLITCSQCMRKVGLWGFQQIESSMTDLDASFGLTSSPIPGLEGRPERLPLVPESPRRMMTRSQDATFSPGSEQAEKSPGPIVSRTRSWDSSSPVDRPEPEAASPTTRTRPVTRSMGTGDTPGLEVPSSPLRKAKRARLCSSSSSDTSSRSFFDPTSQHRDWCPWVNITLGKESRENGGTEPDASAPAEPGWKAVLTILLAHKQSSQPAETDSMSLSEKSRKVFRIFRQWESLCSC
UniProt A4D1P6, sequence (A4D1P6 whole entry, looked up): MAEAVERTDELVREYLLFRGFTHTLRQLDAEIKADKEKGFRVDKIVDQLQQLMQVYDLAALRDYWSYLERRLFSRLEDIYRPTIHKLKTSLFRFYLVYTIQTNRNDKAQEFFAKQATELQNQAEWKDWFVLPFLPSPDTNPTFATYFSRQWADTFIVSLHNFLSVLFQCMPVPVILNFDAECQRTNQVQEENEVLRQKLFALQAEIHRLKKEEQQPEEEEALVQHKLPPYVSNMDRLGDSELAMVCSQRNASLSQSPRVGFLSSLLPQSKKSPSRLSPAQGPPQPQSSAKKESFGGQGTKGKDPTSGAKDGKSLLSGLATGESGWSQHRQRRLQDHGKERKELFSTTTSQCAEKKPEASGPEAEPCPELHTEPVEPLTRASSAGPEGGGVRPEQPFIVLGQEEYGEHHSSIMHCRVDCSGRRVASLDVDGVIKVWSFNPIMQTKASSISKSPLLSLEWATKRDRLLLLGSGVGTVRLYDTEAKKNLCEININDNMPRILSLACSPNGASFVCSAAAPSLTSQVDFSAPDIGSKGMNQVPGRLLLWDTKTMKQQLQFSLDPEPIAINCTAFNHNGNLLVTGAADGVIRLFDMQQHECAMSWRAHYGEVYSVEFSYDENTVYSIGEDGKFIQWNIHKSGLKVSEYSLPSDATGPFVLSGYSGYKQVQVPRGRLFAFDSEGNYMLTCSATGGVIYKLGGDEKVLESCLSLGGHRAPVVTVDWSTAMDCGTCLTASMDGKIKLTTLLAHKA
UniProt Q96S55, sequence (Q96S55 whole entry, looked up): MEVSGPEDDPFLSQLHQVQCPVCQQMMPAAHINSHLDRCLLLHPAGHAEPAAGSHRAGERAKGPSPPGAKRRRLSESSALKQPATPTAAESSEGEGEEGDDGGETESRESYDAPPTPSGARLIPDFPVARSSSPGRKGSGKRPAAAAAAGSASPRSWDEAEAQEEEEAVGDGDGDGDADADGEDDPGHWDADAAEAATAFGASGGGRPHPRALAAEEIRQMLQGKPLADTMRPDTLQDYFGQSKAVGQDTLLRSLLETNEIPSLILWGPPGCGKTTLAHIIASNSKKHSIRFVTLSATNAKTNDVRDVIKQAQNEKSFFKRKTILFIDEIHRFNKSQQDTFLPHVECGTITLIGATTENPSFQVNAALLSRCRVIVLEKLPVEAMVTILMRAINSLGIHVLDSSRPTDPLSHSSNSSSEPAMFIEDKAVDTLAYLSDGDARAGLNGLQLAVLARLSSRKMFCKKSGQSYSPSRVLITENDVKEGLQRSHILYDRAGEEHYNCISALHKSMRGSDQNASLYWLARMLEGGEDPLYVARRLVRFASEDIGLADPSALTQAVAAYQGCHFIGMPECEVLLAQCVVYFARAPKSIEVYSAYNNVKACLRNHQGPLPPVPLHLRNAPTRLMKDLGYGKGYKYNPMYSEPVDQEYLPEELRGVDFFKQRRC
UniProt Q9NZ43, sequence (Q9NZ43 whole entry, looked up): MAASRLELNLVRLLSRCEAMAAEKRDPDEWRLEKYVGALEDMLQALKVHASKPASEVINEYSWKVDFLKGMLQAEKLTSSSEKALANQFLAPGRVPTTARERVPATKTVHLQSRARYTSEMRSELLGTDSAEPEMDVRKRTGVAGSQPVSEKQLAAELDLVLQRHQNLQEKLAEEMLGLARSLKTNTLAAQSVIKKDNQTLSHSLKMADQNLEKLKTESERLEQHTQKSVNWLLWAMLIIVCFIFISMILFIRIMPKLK
UniProt Q9P1Q0, sequence (Q9P1Q0 whole entry, looked up): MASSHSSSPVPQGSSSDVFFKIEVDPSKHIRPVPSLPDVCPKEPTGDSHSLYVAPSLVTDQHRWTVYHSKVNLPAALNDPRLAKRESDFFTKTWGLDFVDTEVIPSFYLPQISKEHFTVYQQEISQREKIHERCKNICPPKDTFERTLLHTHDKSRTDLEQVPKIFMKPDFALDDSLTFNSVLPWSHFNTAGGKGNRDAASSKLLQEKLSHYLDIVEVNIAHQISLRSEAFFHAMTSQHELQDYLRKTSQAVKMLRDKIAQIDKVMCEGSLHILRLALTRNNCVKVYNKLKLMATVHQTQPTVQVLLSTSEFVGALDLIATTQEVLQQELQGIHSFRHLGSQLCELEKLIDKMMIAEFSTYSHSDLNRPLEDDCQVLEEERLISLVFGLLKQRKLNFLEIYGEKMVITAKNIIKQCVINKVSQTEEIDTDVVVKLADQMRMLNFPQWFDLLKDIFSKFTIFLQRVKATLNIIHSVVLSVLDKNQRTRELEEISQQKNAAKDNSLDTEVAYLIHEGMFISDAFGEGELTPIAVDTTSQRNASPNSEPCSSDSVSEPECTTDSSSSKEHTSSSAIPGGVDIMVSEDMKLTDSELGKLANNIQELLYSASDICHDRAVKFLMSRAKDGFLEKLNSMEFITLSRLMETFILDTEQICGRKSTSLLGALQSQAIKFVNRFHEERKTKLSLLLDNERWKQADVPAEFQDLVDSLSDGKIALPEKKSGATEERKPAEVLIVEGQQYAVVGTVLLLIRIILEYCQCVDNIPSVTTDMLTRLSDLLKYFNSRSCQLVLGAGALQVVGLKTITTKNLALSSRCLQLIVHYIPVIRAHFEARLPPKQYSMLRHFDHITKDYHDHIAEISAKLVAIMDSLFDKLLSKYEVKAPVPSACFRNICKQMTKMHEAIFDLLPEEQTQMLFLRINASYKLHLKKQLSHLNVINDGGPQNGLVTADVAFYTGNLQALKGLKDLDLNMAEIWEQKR
UniProt O00258, sequence (O00258 whole entry, looked up): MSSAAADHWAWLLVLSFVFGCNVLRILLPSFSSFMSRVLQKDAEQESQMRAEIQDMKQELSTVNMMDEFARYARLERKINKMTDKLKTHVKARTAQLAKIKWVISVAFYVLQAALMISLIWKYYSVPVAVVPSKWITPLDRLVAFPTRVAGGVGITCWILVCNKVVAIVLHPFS
UniProt O75362, sequence (O75362 whole entry, looked up): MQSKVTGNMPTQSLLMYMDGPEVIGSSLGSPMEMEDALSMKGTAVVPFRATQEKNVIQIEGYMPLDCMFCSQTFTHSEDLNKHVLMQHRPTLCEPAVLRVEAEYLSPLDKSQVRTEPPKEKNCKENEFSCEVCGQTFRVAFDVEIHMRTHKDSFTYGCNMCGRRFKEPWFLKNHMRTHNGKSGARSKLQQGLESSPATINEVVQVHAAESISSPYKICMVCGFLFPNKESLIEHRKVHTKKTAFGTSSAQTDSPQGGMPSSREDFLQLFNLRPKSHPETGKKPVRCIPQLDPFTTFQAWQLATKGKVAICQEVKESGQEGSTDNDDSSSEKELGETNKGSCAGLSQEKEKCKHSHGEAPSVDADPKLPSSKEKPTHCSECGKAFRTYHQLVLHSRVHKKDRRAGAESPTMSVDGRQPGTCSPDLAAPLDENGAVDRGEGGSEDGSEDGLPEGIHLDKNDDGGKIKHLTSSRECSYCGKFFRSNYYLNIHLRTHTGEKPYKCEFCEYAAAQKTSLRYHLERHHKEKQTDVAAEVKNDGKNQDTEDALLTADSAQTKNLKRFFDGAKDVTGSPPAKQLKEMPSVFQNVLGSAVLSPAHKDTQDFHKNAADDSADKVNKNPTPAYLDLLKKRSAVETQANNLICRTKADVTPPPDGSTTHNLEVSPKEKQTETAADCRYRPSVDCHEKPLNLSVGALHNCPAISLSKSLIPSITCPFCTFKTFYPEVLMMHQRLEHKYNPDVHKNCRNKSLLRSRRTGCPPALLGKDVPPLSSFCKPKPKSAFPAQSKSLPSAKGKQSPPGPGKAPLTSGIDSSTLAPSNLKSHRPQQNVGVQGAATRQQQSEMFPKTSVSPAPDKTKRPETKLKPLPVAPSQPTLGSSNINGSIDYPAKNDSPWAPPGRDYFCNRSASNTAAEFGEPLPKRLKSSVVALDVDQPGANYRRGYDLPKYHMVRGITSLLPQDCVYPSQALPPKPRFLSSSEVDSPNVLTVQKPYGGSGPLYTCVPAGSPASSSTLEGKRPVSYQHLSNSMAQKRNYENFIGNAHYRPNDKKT
UniProt Q15906, sequence (Q15906 whole entry, looked up): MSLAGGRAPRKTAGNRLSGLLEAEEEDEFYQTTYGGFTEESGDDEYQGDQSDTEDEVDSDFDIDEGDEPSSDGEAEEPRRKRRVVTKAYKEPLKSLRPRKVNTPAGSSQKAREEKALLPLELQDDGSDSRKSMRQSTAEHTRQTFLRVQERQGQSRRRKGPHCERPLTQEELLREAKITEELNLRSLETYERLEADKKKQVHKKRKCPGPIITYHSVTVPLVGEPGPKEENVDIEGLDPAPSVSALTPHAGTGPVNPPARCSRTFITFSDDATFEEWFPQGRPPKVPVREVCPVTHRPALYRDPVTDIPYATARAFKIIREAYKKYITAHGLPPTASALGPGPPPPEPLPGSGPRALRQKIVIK

log2 fold change, inactive:
UPF3B (UniProt Q9BZI7) -0.105, YWHAQ (UniProt P27348) 0.16, ZNF609 (UniProt O15014) -0.028, WRB (UniProt O00258) -0.022, VPS72 (UniProt Q15906) 0, YTHDC2 (UniProt Q9H6S0) 0.05, ZC3HC1 (UniProt Q86WB0) 0.049, ZNF217 (UniProt O75362) -0.144, USP10 isoform 2 (UniProt Q14694) 0.006, ZMYM4 (UniProt Q5VZL5) -0.071, USP16 (UniProt Q9Y5T5) 0.004, VPS54 (UniProt Q9P1Q0) -0.07, ZDHHC18 (UniProt Q9NUE0) -0.09, YRDC (UniProt Q86U90) 0.015, WRNIP1 (UniProt Q96S55) 0.005, ZMYM2 (UniProt Q9UBW7) 0.076, YDJC (UniProt A8MPS7) -0.039, ZFYVE19 (UniProt Q96K21) -0.141, WDR7 (UniProt Q9Y4E6) -0.008, WDR91 (UniProt A4D1P6) -0.018, ZNHIT6 (UniProt Q9NWK9) 0.004, UTP18 (UniProt Q9Y5J1) 0.009, USE1 (UniProt Q9NZ43) 0.019, XPO5 (UniProt Q9HAV4) 0.025, ZC3H13 (UniProt Q5T200) -0.063, VPS18 (UniProt Q9P253) -0.016, USP48 (UniProt Q86UV5) -0.193, UTP3 (UniProt Q9NQZ2) 0.04, WAC (UniProt Q9BTA9) -0.008, VASP (UniProt P50552) 0.031

log2 fold change, active:
WDR77 (UniProt Q9BQA1) 0.242

Compound: CN1CCc2c(c3ccccc3n2Cc2ccc(C(=O)NO)cc2)C1 [Tubastatin A]
Experiment: as above
Summary of the method: as §1

log2 fold change, inactive:
UPF3B (UniProt Q9BZI7) -0.001, YWHAQ (UniProt P27348) -0.021, ZNF609 (UniProt O15014) -0.044, WRB (UniProt O00258) 0.114, VPS72 (UniProt Q15906) 0.028, YTHDC2 (UniProt Q9H6S0) -0.084, WDR77 (UniProt Q9BQA1) 0.004, ZC3HC1 (UniProt Q86WB0) -0.101, ZNF217 (UniProt O75362) -0.076, USP10 isoform 2 (UniProt Q14694) -0.118, ZMYM4 (UniProt Q5VZL5) -0.089, USP16 (UniProt Q9Y5T5) -0.118, VPS54 (UniProt Q9P1Q0) 0, ZDHHC18 (UniProt Q9NUE0) -0.016, YRDC (UniProt Q86U90) -0.006, WRNIP1 (UniProt Q96S55) -0.229, ZMYM2 (UniProt Q9UBW7) -0.155, YDJC (UniProt A8MPS7) 0.052, ZFYVE19 (UniProt Q96K21) 0.026, WDR7 (UniProt Q9Y4E6) 0.008, WDR91 (UniProt A4D1P6) -0.097, ZNHIT6 (UniProt Q9NWK9) -0.046, UTP18 (UniProt Q9Y5J1) -0.05, USE1 (UniProt Q9NZ43) -0.054, XPO5 (UniProt Q9HAV4) -0.184, ZC3H13 (UniProt Q5T200) 0.063, VPS18 (UniProt Q9P253) -0.106, USP48 (UniProt Q86UV5) -0.069, UTP3 (UniProt Q9NQZ2) -0.022, WAC (UniProt Q9BTA9) -0.035, VASP (UniProt P50552) 0.022
